Assay [1] deals with Aldehyde dehydrogenase, mitochondrial (Homo sapiens) (UniProt P05091). Description: qHTS for Inhibitors of the Aldehyde Dehydrogenase Family (ALDH2) Validation screens (AID 2061302; active = well fitted inhibition curve with a large enough effect; title and protocol of this record describe different tests; note: potency is the fitted concentration of half-maximal effect).
Assay [2] has the same target. Description: qHTS for Inhibitors of the Aldehyde Dehydrogenase Family (ALDH2) Confirmatory screens (AID 2061303; active = well fitted inhibition curve with a large enough effect; title and protocol of this record describe different tests; note: nearly all actives have a fitted effect of over 45% in size; note: potency is the fitted concentration of half-maximal effect).
Assay [3] is described as follows: qHTS for Inhibitors of the Aldehyde Dehydrogenase Family (ALDH1A2, ALDH1A3, ALDH2, ALDH3A1) (AID 2061307). For Potency: test system not described further here; potency is the fitted concentration of half-maximal effect. Note: nearly all actives have a fitted effect of over 50% in size.
The target of assay [4] is Aldehyde dehydrogenase, mitochondrial (Homo sapiens) (UniProt P05091). Kind of assay: qHTS for Inhibitors of the Aldehyde Dehydrogenase Family (ALDH2) Primary screen (AID 2061308).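 Note: plate controls were vehicle for no effect and reference inhibitor for full effect; nearly all actives have a fitted effect of over 55% in size.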
Assay [5] has as its target Retinal dehydrogenase 2 (Homo sapiens) (UniProt O94788). Kind of assay: qHTS for Inhibitors of the Aldehyde Dehydrogenase Family (ALDH1A2) Confirmation screens (AID 2061314). Note: nearly all actives have a fitted effect of over 65% in size.
In assay [6] the target is Aldehyde dehydrogenase 1A1 (Homo sapiens) (UniProt P00352). Description: qHTS for Inhibitors of the Aldehyde Dehydrogenase Family (ALDH1A1) Confirmatory screens (AID 2061316). Note: nearly all actives have a fitted effect of over 65% in size. Note: potency is the fitted concentration of half-maximal effect.
Assay [7] concerns the target Retinaldehyde dehydrogenase 3 (Homo sapiens) (UniProt P47895). Kind of assay: qHTS for Inhibitors of the Aldehyde Dehydrogenase Family (ALDH1A3) Validation screen (AID 2061312). Note: % is set by controls: 0 for no effect and ±100 for the full control effect; nearly all actives have a fitted effect of over 45% in size.
Assay [8] shares this target. Description: qHTS for Inhibitors of the Aldehyde Dehydrogenase Family (ALDH1A3) Confirmatory screens (AID 2061311). Note: % is set by controls: 0 for no effect and ±100 for the full control effect; nearly all actives have a fitted effect of over 60% in size.
Assay [9] has the same target. Description: qHTS for Inhibitors of the Aldehyde Dehydrogenase Family (ALDH1A3) Primary screen (AID 2061315).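 Note: plate controls were DMSO vehicle for no effect and reference inhibitor for full effect.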
Assay [10] can be described thus: BET inhibitor-based combinations targeting novel dependencies in MECOM-rearranged (r) AML: SET-2 cell line (AID 2202231).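 For viability: plate controls were DMSO treated cells for no effect and wells without cells for full effect.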 Note: nearly all actives have a fitted effect of over 35% in size. Note: potency is the fitted concentration of half-maximal effect. The settings on record: SET-2 AML cells viability, CellTiter-Glo luminescence, 48 h; viability: active compounds read low, concentration not given here. A digest of the protocol: (§1)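 Each compound was tested at eleven concentrations on cells seeded at 500/well. After two days' incubation, ATP-based luminescence reported viability; responses relative to DMSO and blank wells yielded AUC and cell-line-centred Z-AUC.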

The nature of assay [11]: BET inhibitor-based combinations targeting novel dependencies in MECOM-rearranged (r) AML: OCI-AML3 cell line (AID 2202232). Note: nearly all actives have a fitted effect of over 35% in size. Note: potency is the fitted concentration of half-maximal effect. The settings on record: Potency: OCI-AML3 viability. The procedure, abridged:
as §1

The nature of assay [12]: BET inhibitor-based combinations targeting novel dependencies in MECOM-rearranged (r) AML: MV-4-11 cell line (AID 2202233). Note: potency is the fitted concentration of half-maximal effect; nearly all actives have a fitted effect of over 45% in size. A digest of the protocol: (§2)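 First, 500 cells per well were seeded; next, drugs were pinned as 11-point doses; then plates sat 48 hr in the incubator; finally CellTiter-Glo was added and luminescence read, with AUC and Z-AUC computed.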
A short description of assay [13]: BET inhibitor-based combinations targeting novel dependencies in MECOM-rearranged (r) AML: HNT-34 cell line (AID 2202234). Note: potency is the fitted concentration of half-maximal effect; nearly all actives have a fitted effect of over 35% in size. A digest of the protocol:
as §2

Assay [14] can be described thus: BET inhibitor-based combinations targeting novel dependencies in MECOM-rearranged (r) AML: UCSD-AML1 cell line (AID 2202235). Note: potency is the fitted concentration of half-maximal effect; nearly all actives have a fitted effect of over 40% in size. A digest of the protocol: as §2
The nature of assay [15]: BET inhibitor-based combinations targeting novel dependencies in MECOM-rearranged (r) AML: AML-194 cell line (AID 2202237; note: nearly all actives have a fitted effect of over 40% in size; note: potency is the fitted concentration of half-maximal effect). The procedure, abridged: as §1

Inconclusive results are not listed. Values without a mark were called inactive. The source made the active and inactive calls. Unless noted, calls come from the whole dose curve; as a rule, active = well fitted curve in the direction sought with a large enough effect; inconclusive = small, poorly fitted or top-dose-only effect, or another doubt; inactive = no such curve, though single readings can be large; an effect the other way counts as inactive or inconclusive.

In the case of `N#Cc1ccc(-c2ccc(CNc3ccc(N4CCC(C(F)(F)F)CC4)cc3)o2)cc1`, the Potency in [1] is 0.447 µM (active); in assay [2] it was 0.0357 µM (active); in assay [3] it was 0.712 µM (active); in assay [6], 6.34 µM (active). In addition, the Potency result in assay [4] and in assay [5] was “inactive” throughout.
Take `CC(N)=O`: the Potency entry in [1] and in assay [7] was “inactive” in each case.
For `O=C(O)CN(CCOCCOCCN(CC(=O)O)CC(=O)O)CC(=O)O`, the Potency entry in [1], in assay [2], in [3], in [8], in assay [5] and in [6] was “inactive” in each case.
With `CC(=O)[C@H]1CC[C@H]2[C@@H]3CCC4=CC(=O)CC[C@]4(C)[C@H]3CC[C@]12C`, the Potency result in assay [1] and in assay [7] was “inactive” throughout.
Regarding `CCN(CC)CCNC(=O)c1ccc(N)cc1`, the Potency result in [1], in [2], in [3], in assay [8], in assay [7] and in assay [5] was “inactive” throughout. Also, the Potency entry in [9] and in assay [6] was “inactive” in each case.
For the compound `CC(C)c1c(C(=O)Nc2ccccc2)c(-c2ccccc2)c(-c2ccc(F)cc2)n1CC[C@@H](O)C[C@@H](O)CC(=O)O`, the Potency result in assay [1], in assay [4], in [7] and in assay [9] was “inactive” in each case. Moreover, the Potency in [10] is 7.23 µM (active); in [11], 3.23 µM (active); in assay [12], 5.74 µM (active); in [13], 10.2 µM (active); in assay [14] it was 7.23 µM (active); in [15], 12.9 µM (active).
In the case of `CC(C(O)c1ccc(O)cc1)N1CCC(Cc2ccccc2)CC1` (centres undefined), the Potency entry in [1], in assay [4], in assay [7] and in assay [9] was “inactive” each time.
Regarding `CC(=O)O[C@]1(C(C)=O)CC[C@H]2[C@@H]3C=C(Cl)C4=CC(=O)[C@@H]5C[C@@H]5[C@]4(C)[C@H]3CC[C@@]21C`, the Potency result in assay [1], in assay [4], in assay [7], in [9], in assay [11] and in assay [15] was “inactive” in each case. Moreover, the viability in assay [10] is 80.8%.
As for `Clc1ccc2c(c1)C(N1CCNCC1)=Nc1ccccc1O2`, the Potency result in [1], in assay [4], in assay [7] and in assay [9] was “inactive” throughout.

Source of the values: PubChem BioAssay (NCATS).
